# Measured values from PubChem BioAssay (NCATS).
# Results filed as inconclusive are left out. Calls of active or inactive are those of the source. Calls follow the shape of the dose curve; as a rule, active = well fitted curve in the direction sought with a large enough effect; inconclusive = small, poorly fitted or top-dose-only effect, or effect the other way, or another doubt; inactive = no such curve, though single readings can be large or run the other way.
# Biological target: Transient receptor potential cation channel subfamily V member 1 (Homo sapiens) (UniProt Q8NER1)
# Sequence (Q8NER1 whole entry, looked up): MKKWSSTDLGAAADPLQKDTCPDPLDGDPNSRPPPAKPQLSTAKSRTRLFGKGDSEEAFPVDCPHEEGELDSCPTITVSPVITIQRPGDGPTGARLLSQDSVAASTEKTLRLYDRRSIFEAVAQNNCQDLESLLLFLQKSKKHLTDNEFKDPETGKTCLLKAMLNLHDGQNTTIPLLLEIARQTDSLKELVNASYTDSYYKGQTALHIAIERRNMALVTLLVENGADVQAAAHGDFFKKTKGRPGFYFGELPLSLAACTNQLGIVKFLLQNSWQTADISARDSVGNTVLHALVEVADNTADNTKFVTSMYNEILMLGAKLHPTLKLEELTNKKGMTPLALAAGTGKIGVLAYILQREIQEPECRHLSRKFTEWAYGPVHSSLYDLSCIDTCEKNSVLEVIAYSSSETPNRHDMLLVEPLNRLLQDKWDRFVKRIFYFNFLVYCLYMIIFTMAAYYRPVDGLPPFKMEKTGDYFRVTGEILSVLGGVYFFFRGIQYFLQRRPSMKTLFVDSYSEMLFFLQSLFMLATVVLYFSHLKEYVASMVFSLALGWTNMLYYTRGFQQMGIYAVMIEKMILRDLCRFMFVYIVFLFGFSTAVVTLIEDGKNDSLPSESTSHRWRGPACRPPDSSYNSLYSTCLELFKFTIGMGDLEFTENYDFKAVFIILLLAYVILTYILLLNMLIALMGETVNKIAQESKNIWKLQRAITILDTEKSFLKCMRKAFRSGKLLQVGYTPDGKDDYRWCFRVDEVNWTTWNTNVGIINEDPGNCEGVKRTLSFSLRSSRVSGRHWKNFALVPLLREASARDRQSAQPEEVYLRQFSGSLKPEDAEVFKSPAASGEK
# Assay: HTS Assay for Compounds that Act as Enhancers of the Vanilloid Receptor 1 (AID 488979)
# Conditions: TRPV1-expressing cells, enhancer of channel activity, stimulated with capsaicin at EC20; series mostly up to 41.7 µM
# Excerpt: The transient receptor potential ion channel, family V, number 1, (TRPV1) is one of the most important molecular transducers of painful stimuli and a potential target for analgesic drug development. Although recent clinical trials with orthosteric antagonists have not produced a successful drug because of a hyperthermia side effect and their tendency to block thermal noxious pain, this ion channel is undeniably well placed in the pain pathway, and the idea of blocking pain signals before they enter the CNS is an excellent concept and of proven efficacy when TRPV1 agonists are used. We propose a new approach involving allosteric modulation to impose an activity-dependent constraint within the context of inflammation and tissue damage that would alter the responsiveness of the channel in a way that an orthosteric vanilloid antagonist cannot achieve. We believe that the allosteric modulator approach has not been explored for this target.
# The main goal of this proposal is to identify additional, new, potent allosteric modulators of TRPV1 that can be used to investigate TRPV1 function. Our recent report provides evidence of proof of concept, but the compounds are just at the edge of utility in terms of potency. […] The question of whether they can be used as analgesic agents is complex, but if suitable compounds are identified then testing for analgesic properties will be conducted.
# Upon TRPV1 activation in TRPV1 cells, the channel opens and extracellular cations flow through the channel into the cytosol. A calcium binding dye (Fluo-8) becomes fluorescent when bound to calcium. This dye is pre-loaded into cells and is used as a marker for calcium influx.
# The amount of accumulated calcium is precisely quantified using the FDSS kinetic reader and the calcium dye.
# For the HTS assay, freshly prepared cells are plated at a density of 2000/well in 3 ul medium in 1536-well plates and cultured overnight at 35.5C. Cells will be loaded with 1 ul of the homogeneous calcium dye (ABD Bioquest) at room temperature for 40 to 90 minutes. Plates will be loaded into the FDSS kinetic reader and a 1 sec / cycle for 10 second baseline signal will be measured. Compound library will then be added with a pintool at 23 nl and measured kinetically for 3 minutes. This portion of the read is considered the agonist portion of the screen. Following the 3 minutes of incubation, an on board pipettor will deliver 1 ul of capsaicin for a final concentration equal to the EC20. Signal will be measured kinetically for an additional 2 minutes. This portion of the read is considered the allosteric enhancer portion of the screen.
# The FDSS reader has a standard filter set capable of measuring calcium bound Fluo-8 (ex=480 and em=520 nm).
row,Structure (SMILES),outcome
1,CC(C)(C)c1ccc(C(O)CCCN2CCC(C(O)(c3ccccc3)c3ccccc3)CC2)cc1 (configuration not stated),inactive
2,CCN(CC)CCOC(=O)c1ccc(N)cc1,inactive
3,COc1cccc(-c2cc(=O)c3ccccc3o2)c1N,inactive
4,O=c1cc(-c2ccc(O)cc2)oc2cc(O)cc(O)c12,inactive
5,NC(N)=Nc1nc(CSCC/C(N)=N/S(N)(=O)=O)cs1,inactive
6,Clc1ccc(Cn2c(CN3CCCC3)nc3ccccc32)cc1,inactive
7,O=c1c(-c2ccc(O)cc2)coc2cc(O)ccc12,inactive
8,NCCS,inactive
9,O=C(O)CCc1nc(-c2ccccc2)c(-c2ccccc2)o1,inactive
10,O=C1NC(=O)C(c2ccccc2)(c2ccccc2)N1,inactive
11,CCCNC(=O)NS(=O)(=O)c1ccc(Cl)cc1,inactive
12,CCN(CC)C(=O)c1ccc(O)c(OC)c1,inactive
13,COC(=O)[C@@H]1[C@H]2C[C@H]3c4[nH]c5ccccc5c4CCN3C[C@@H]2CC[C@@H]1O,inactive
14,CN(C)CCC(c1ccccc1)c1ccccn1 (configuration not stated),inactive
15,CC(=O)N[C@@H](CS)C(=O)O,inactive
16,CCCCC1C(=O)N(c2ccccc2)N(c2ccccc2)C1=O,inactive
17,O=C1NCC2(CCN(CCc3ccccc3)CC2)O1,inactive
18,CC1(C)CCC2=C(O1)c1ccccc1C(=O)C2=O,inactive
19,CC(C)OC(=O)C(C)(C)Oc1ccc(C(=O)c2ccc(Cl)cc2)cc1,inactive
20,COc1ccccc1N1CCN(CCCNc2cc(=O)n(C)c(=O)n2C)CC1,inactive
21,CC/C(=C(\c1ccccc1)c1ccc(OCCN(C)C)cc1)c1ccccc1,inactive
22,C[N+](C)(C)CCCCCC[N+](C)(C)C,inactive
23,CC(=O)c1ccc(S(=O)(=O)NC(=O)NC2CCCCC2)cc1,inactive
24,CCN1CCC[C@H]1CNC(=O)c1cc(S(N)(=O)=O)ccc1OC,inactive
25,Cc1cccc(C)c1OCC(C)N (configuration not stated),inactive
26,CC(=O)CCCCn1c(=O)c2c(ncn2C)n(C)c1=O,inactive
27,CC(C)NCC(O)COc1cccc2[nH]ccc12 (configuration not stated),inactive
